Values joined by “and” are separate entries in the source; they are usually repeats but may differ in a detail not shown here. Equal values may be shown once. Where a structure was tested more than once in an assay, its records may differ in their call. Active and inactive are the calls of the source. How the source made its calls: active means hit-call score of the fitted dose curve at least 0.9, where 1 is the maximum; inactive means score below 0.9.
How the values were obtained:
[1] = read-out: Thrombomodulin, THBD (gene 7056); experiment: BSK_CASM3C_Thrombomodulin: BioMAP Diversity Plus: CASM3C Assay for Thrombomodulin Biomarker Activity (AID 2283051); conditions: primary human coronary artery smooth muscle cells; actives raise or lower the signal;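 further: thrombomodulin protein level measured by ELISA 24 h after dosing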
[2] = read-out: Tissue Factor, F3 (gene 2152); experiment: BSK_CASM3C_TissueFactor: BioMAP Diversity Plus: CASM3C Assay for Tissue Factor Biomarker Activity (AID 2283052); conditions: primary human coronary artery smooth muscle cells; actives raise or lower the signal;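 further: cell surface tissue factor protein level read by ELISA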
[3] = read-out: Interferon-gamma inducible Protein 10 (IP10), CXCL10 (gene 3627); experiment: BSK_hDFCGF_IP10: BioMAP Diversity Plus: hDFCGF Assay for Interferon-gamma inducible Protein 10 (IP10) Biomarker Activity (AID 2283053); conditions: primary human foreskin fibroblasts; actives raise or lower the signal
Method in brief: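 IP-10 levels, quantified by ELISA, are taken from human foreskin fibroblast cultures 24 h after chemical treatment, with DMSO serving as negative control and baseline for bidirectional analysis.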

[4] = read-out: Urokinase-type plasminogen activator receptor (uPAR), PLAUR (gene 5329); experiment: BSK_CASM3C_uPAR: BioMAP Diversity Plus: CASM3C Assay for Urokinase-type plasminogen activator receptor (uPAR) Biomarker Activity (AID 2283054); conditions: primary human coronary artery smooth muscle cells; actives raise or lower the signal;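 further: cell-surface uPAR protein level quantified by ELISA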
[5] = read-out: Vascular cell adhesion molecule 1 (VCAM1), VCAM1 (gene 7412); experiment: BSK_CASM3C_VCAM1: BioMAP Diversity Plus: CASM3C Assay for Vascular cell adhesion molecule 1 (VCAM1) Biomarker Activity (AID 2283055); conditions: primary human coronary artery smooth muscle cells; actives raise or lower the signal;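 further: VCAM-1 protein level quantified by ELISA on the cells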
[6] = read-out: Collagen III, COL3A1 (gene 1281); experiment: BSK_hDFCGF_CollagenIII: BioMAP Diversity Plus: hDFCGF Assay for Collagen III Biomarker Activity (AID 2283056); conditions: primary human foreskin fibroblasts; actives raise or lower the signal
Method in brief: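 Human foreskin fibroblast primary cultures sampled 24 h after dosing; Collagen III quantified by ELISA. Signal fitted bidirectionally against DMSO baseline.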

[7] = read-out: Epidermal growth factor receptor (EGFR), EGFR (gene 1956); experiment: BSK_hDFCGF_EGFR: BioMAP Diversity Plus: hDFCGF Assay for Epidermal growth factor receptor (EGFR) Biomarker Activity (AID 2283057); conditions: primary human foreskin fibroblasts; actives raise or lower the signal
Method in brief: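 Measured by ELISA: EGFR levels on primary human foreskin fibroblasts 24 h after chemical treatment, analysed relative to DMSO with bidirectional fitting.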

[8] = read-out: Interleukin-8 (IL8), CXCL8 (gene 3576); experiment: BSK_hDFCGF_IL8: BioMAP Diversity Plus: hDFCGF Assay for Interleukin-8 (IL8) Biomarker Activity (AID 2283058); conditions: primary human foreskin fibroblasts; actives raise or lower the signal
Method in brief: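 Primary human foreskin fibroblasts (hDFCGF system) dosed with chemical; IL-8 measured by ELISA 24 hours later. Bidirectional curve fitting relative to DMSO baseline; cytotoxicity tracked in parallel cultures by SRB total protein staining.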

[9] = BSK_hDFCGF_Proliferation: Cell Proliferation Assessment in the BioMAP Diversity Plus: hDFCGF Assay (AID 2283059); conditions: primary human foreskin fibroblasts;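 further: curves fitted for both rise and fall of signal versus DMSO baseline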
Method in brief: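 Sub-confluent human foreskin fibroblast cultures receive test chemical […]. Relative cell number is quantified by sulforhodamine B staining (0.1%, after 10% TCA fixation) at 560 nm, with bidirectional fitting referenced to DMSO.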

[10] = read-out: Macrophage colony-stimulating factor (MCSF), CSF1 (gene 1435); experiment: BSK_hDFCGF_MCSF: BioMAP Diversity Plus: hDFCGF Assay for Macrophage colony-stimulating factor (MCSF) Biomarker Activity (AID 2283060); conditions: primary human foreskin fibroblasts; actives raise or lower the signal
Method in brief: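 Human foreskin fibroblast primary cultures; M-CSF measured by ELISA 24 hours after chemical dosing. Bidirectional fitting relative to DMSO, with overt cytotoxicity tracked by parallel SRB total-protein staining (0.1% SRB, 10% TCA fixation, 560 nm).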

[11] = read-out: TIMP metallopeptidase inhibitor 1 (TIMP1), TIMP1 (gene 7076); experiment: BSK_hDFCGF_TIMP1: BioMAP Diversity Plus: hDFCGF Assay for TIMP metallopeptidase inhibitor 1 (TIMP1) Biomarker Activity (AID 2283062); conditions: primary human foreskin fibroblasts; actives raise or lower the signal
Method in brief: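 Human foreskin fibroblast primary cultures dosed for 24 h; secreted/surface TIMP-1 quantified by ELISA. Bidirectional curve fitting against DMSO baseline; cytotoxicity tracked in parallel cultures by SRB total-protein staining.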

[12] = read-out: Matrix Metallopeptidase 1 (MMP1), MMP1 (gene 4312); experiment: BSK_hDFCGF_MMP1: BioMAP Diversity Plus: hDFCGF Assay for Matrix Metallopeptidase 1 (MMP1) Biomarker Activity (AID 2283064); conditions: primary human foreskin fibroblasts; actives raise or lower the signal
Method in brief: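 Primary human foreskin fibroblasts in the hDFCGF system were dosed with test chemical, and MMP1 was measured by ELISA 24 h later. Values come from bidirectional curve fitting against the DMSO baseline.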

[13] = read-out: Vascular cell adhesion molecule 1 (VCAM1), VCAM1 (gene 7412); experiment: BSK_hDFCGF_VCAM1: BioMAP Diversity Plus: hDFCGF Assay for Vascular cell adhesion molecule 1 (VCAM1) Biomarker Activity (AID 2283065); conditions: primary human foreskin fibroblasts; actives raise or lower the signal;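 on AC50: VCAM-1 protein level quantified by ELISA after 24 h chemical exposure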
Method in brief: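 Human foreskin fibroblast primary cells dosed with chemical, VCAM-1 measured by ELISA at 24 h. Bidirectional curve fitting relative to DMSO as negative control/baseline.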

[14] = read-out: Plasminogen activator inhibitor-1 (PAI1), SERPINE1 (gene 5054); experiment: BSK_hDFCGF_PAI1: BioMAP Diversity Plus: hDFCGF Assay for Plasminogen activator inhibitor-1 (PAI1) Biomarker Activity (AID 2283066); conditions: primary human foreskin fibroblasts; actives raise or lower the signal
Method in brief: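 PAI-1 levels, determined by ELISA, served as the endpoint in human foreskin fibroblast cultures exposed to compound for 24 h, with DMSO as baseline.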

[15] = read-out: Intercellular Adhesion Molecule 1 (ICAM1), ICAM1 (gene 3383); experiment: BSK_KF3CT_ICAM1: BioMAP Diversity Plus: KF3CT Assay for Intercellular Adhesion Molecule 1 (ICAM1) Biomarker Activity (AID 2283067); conditions: primary human keratinocytes with fibroblasts; actives raise or lower the signal
Method in brief: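 Human keratinocyte–foreskin fibroblast co-culture was treated for 24 h. Cell-surface ICAM-1 was quantified by ELISA, fitted bidirectionally relative to DMSO. Cytotoxicity was checked in parallel cultures by SRB total-protein staining.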

[16] = read-out: Interferon-gamma inducible Protein 10 (IP10), CXCL10 (gene 3627); experiment: BSK_KF3CT_IP10: BioMAP Diversity Plus: KF3CT Assay for Interferon-gamma inducible Protein 10 (IP10) Biomarker Activity (AID 2283068); conditions: primary human keratinocytes with fibroblasts; actives raise or lower the signal
Method in brief: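 ELISA read-out of IP-10 after 24 h chemical dosing of human skin primary co-culture (keratinocytes, foreskin fibroblasts). Gain or loss of signal relative to DMSO, bidirectional curve fit.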

[17] = BSK_KF3CT_SRB: Viability Assessment in the BioMAP Diversity Plus: KF3CT Assay (AID 2283069); conditions: primary human keratinocytes with fibroblasts;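 further: total protein by sulforhodamine B staining as a cytotoxicity measure; read 24 h after compound addition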
Method in brief: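 Human primary keratinocyte plus foreskin fibroblast co-culture exposed to chemicals for 24 h. Total protein measured by 0.1% sulforhodamine B staining after 10% TCA fixation, read at 560 nm; bidirectional fitting versus DMSO baseline.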

[18] = read-out: Interleukin-1 alpha (IL1a), IL1A (gene 3552); experiment: BSK_KF3CT_IL1a: BioMAP Diversity Plus: KF3CT Assay for Interleukin-1 alpha (IL1a) Biomarker Activity (AID 2283070); conditions: primary human keratinocytes with fibroblasts; actives raise or lower the signal
Method in brief: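 Human keratinocyte plus foreskin fibroblast primary co-culture, sampled 24 h after chemical dosing. IL-1a measured by ELISA; responses fitted bidirectionally against DMSO baseline (negative control), so gain or loss of signal both count.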

[19] = BSK_hDFCGF_SRB: Viability Assessment in the BioMAP Diversity Plus: hDFCGF Assay (AID 2283061); conditions: primary human foreskin fibroblasts;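 further: cells exposed to compound for 24 h before the read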
Method in brief: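 Human foreskin fibroblasts in 96-well plates were treated 24 h. Total protein was measured by 0.1% SRB staining after 10% TCA fixation, read at 560 nm. Data were fitted bidirectionally against DMSO.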

[20] = read-out: Monokine induced gamma interferon (MIG), CXCL9 (gene 4283); experiment: BSK_hDFCGF_MIG: BioMAP Diversity Plus: hDFCGF Assay for Monokine induced gamma interferon (MIG) Biomarker Activity (AID 2283063); conditions: primary human foreskin fibroblasts; actives raise or lower the signal
Method in brief: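 MIG/CXCL9 measured by ELISA 24 h after dosing primary human skin fibroblasts. Activity fitted in both directions against DMSO controls. Cytotoxicity was checked in parallel cultures by SRB staining read at 560 nm.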

Measured: AC50

Oc1cc(Cl)ccc1Oc1ccc(Cl)cc1Cl
inactive: [1] | [2] | [7] | [16]
active: [1] 4.67 µM | [2] 28.3 µM and 27.8 µM and 22.2 µM | [3] 15.4 µM [middle of 4 runs] | [4] 32 µM [middle of 4 runs] | [5] 35.4 µM [middle of 4 runs] | [6] 7.46 µM [middle of 4 runs] | [7] 5.45 µM and 5.46 µM | [8] 30 µM [middle of 4 runs] | [9] 4.61 µM [middle of 4 runs] | [10] 10.7 µM [middle of 4 runs] | [11] 20 µM [middle of 4 runs] | [12] 29.9 µM and 12.3 µM and 26.1 µM | [13] 8.72 µM [middle of 4 runs] | [14] 6.96 µM and 8.43 µM and 7.44 µM | [15] 32.2 µM [middle of 4 runs] | [16] 33.7 µM and 29 µM | [17] 30.1 µM and 14.4 µM and 28.2 µM | [18] 29.8 µM [middle of 4 runs]

Cc1[nH]c(=O)n(C(C)(C)C)c(=O)c1Cl
inactive: [1] | [2] | [3] | [4] | [5] | [6] | [7] | [8] | [9] | [10] | [19] | [11] | [20] | [12] | [13] | [14] | [15] | [16] | [17] | [18]

OCCOc1ccccc1
inactive: [1] | [2] | [3] | [4] | [5] | [6] | [7] | [8] | [9] | [10] | [11] | [20] | [12] | [13] | [14] | [15] | [16] | [17] | [18]

N#CN
inactive: [1] | [2] | [3] | [4] | [5] | [6] | [7] | [8] | [9] | [10] | [19] | [11] | [20] | [12] | [13] | [14] | [15] | [16] | [17] | [18]

CCS(=O)(=O)c1cccnc1S(=O)(=O)NC(=O)Nc1nc(OC)cc(OC)n1
inactive: [1] | [2] | [3] | [4] | [5] | [6] | [7] | [8] | [9] | [10] | [11] | [20] | [12] | [13] | [14] | [15] | [17] | [18]
active: [16] 266 nM

O=[N+]([O-])/N=C1\NCCN1Cc1ccc(Cl)nc1
inactive: [1] | [2] | [3] | [4] | [5] | [6] | [7] | [8] | [9] | [10] | [19] | [11] | [12] | [13] | [14] | [15] | [16] | [17] | [18]

— PubChem BioAssay (EPA / NIEHS)
